# HCV inh: inhibitors of hepatitis C virus infection. Potency, µM (top dose mostly 41.8 µM), hits mostly inhibitors. 3.4% of 340,000 active. AID 651820. Huh7.5.1 HCVcc-Cre infection, luciferase reporter, 44 h
#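 Luciferase read-out (15 sec integration) after a 15 min room-temperature substrate step quantifies HCVcc-Cre infection. Cells, 1,000 per well, had compound added 4 h post-plating, then virus at ~0.5 moi, and were cultured 44 h.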
# Pf growth 96h: inhibits malaria parasite growth, 96 h; P. falciparum luciferase reporter growth, 96 h; Potency, µM (highest dose often 28.7 µM), actives largely listed as inhibitors; AID 504834; 6.9% of 320,000 active
#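 P. falciparum expressing integrated firefly luciferase grown in erythrocytes (2% hematocrit, 0.05% parasitemia final) with compounds for 96 hours at 37 C, 5% CO2. Growth inhibition read as loss of luminescence after adding luciferase detection reagent.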
# HCMV antiviral: inhibitors of human cytomegalovirus. 4.5% of 410,000 active. HFF cells, HCMV-luciferase reporter, 72 h; stronger effect = lower value. activity change, negative = inhibition, % at 57.5 µM; in the data active = activity change below about -60%; inconclusive = no clear call, values can overlap the other calls; inactive = above about -39%
#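 Steps: HFFs plated, 16 h 37C; compounds added; HCMV-luciferase added to MOI 1 PFU/cell; 72 h 37C; OneGlo reagent, 5 min room temperature; luminescence read, normalized to controls.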
# Marburg entry inh: Marburg virus entry inhibition. 1.8% of 300,000 active. Marburg virus pseudotyped entry inhibition, cell reporter. AID 540276. Potency, µM (doses to about 37.8 µM), actives largely listed as inhibitors; calls by dose curve; tested in HEK293 cells
# Lassa entry inh: inhibitors of Lassa virus binding or cell entry; Lassa virus pseudotype entry inhibition, cell reporter; Potency, µM (doses to about 37.9 µM), hits mostly inhibitors; 1.2% of 300,000 active; calls by dose curve; tested in HEK293 cells; note: nearly all actives have a fitted effect of over 50% in size
# Pf growth 48h: P. falciparum growth inhibition at 48 hours (one generation) | P. falciparum luciferase growth in erythrocytes, 48 h | Potency, µM (highest dose often 28.7 µM), most hits filed as inhibitors | 5.9% of 310,000 active | AID 504832
#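 Firefly luciferase activity from engineered P. falciparum reports growth; inhibitors lower the luminescent signal. Cultures contained 2% hematocrit erythrocytes at 0.1% final parasitemia.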
# Numbers stand for hits; i = inactive; ? = inconclusive; nt = no result given; [ ] = another dose, or the depositor's remark. Compounds with a hit are over-represented: about 14% of the library has one in this group of screens. Unless noted, calls come from the whole dose curve; as a rule, active = well fitted inhibition curve with a large enough effect; inconclusive = small, poorly fitted or top-dose-only effect, or another doubt; inactive = no such curve, though single readings can be large or run the other way.
SMILES,HCV inh,Pf growth 96h,HCMV antiviral,Marburg entry inh,Lassa entry inh,Pf growth 48h
O=C(COc1cccc(NC(=O)c2cccc([N+](=O)[O-])c2)c1)c1ccc(Br)cc1,14µM,i,-73,?,22µM,i
CCOC(=O)c1sc(NC(=O)CSc2nnc(-c3ccc(OC)cc3)n2CCOC)nc1C,?,13µM,i,i,i,?
COc1cc(OC)c2ccc(=O)oc2c1C(CCN1CCN(c2ccccc2)CC1)c1ccc(N(C)C)cc1 (stereo not drawn),i,10µM,i,nt,nt,12µM
COc1ccc(-c2nc3sc(CCNC(=O)Cc4ccccc4)c(C)n3n2)cc1,nt,nt,i,nt,i,nt
O=[N+]([O-])c1cc(Cl)cc2c1nc(NCCO)c1ccccc12,2µM,i,-94.9,?,i,i
CC(=O)N1Cc2cc(C(=O)NCC(F)(F)F)nc(-c3cccc(-c4cccnc4)c3)c2[C@@H]1CCO,nt,nt,-81,nt,nt,nt
CCn1c(CSc2nnc(-c3ccc4c(c3)OCO4)o2)nc2cc(S(=O)(=O)N(C)C)ccc21,?,nt,-82.4,i,i,?
CC(C)C(=O)N1CCCC1(C)C(=O)NCc1ccc(Cl)cc1 (stereo not drawn),nt,nt,i,nt,nt,nt
CC(=O)c1ccc(OCC(O)CN2CCN(S(=O)(=O)c3c(C)c(C)cc(C)c3C)CC2)cc1 (stereo not drawn),13µM,i,-72,?,?,?
Cc1nnsc1-c1nc2ccccc2n1C(CCc1ccccc1)c1nc2ccccc2[nH]1 (stereo not drawn),nt,nt,i,nt,nt,nt
CN(C)c1cccc(C(=O)OC(C(=O)Nc2ccc([N+](=O)[O-])cc2Br)c2ccccc2)c1 (stereo not drawn),i,?,?,i,i,?
CCn1c(=O)n(-c2ccc(C)c(F)c2)c(=O)c2sc3ccccc3c21,nt,nt,i,i,i,nt
O=C(Nc1ccc(Cl)cn1)c1ccc(Oc2ccccc2)cc1,?,?,i,?,?,i
Cc1cc(C)cc(-n2ncc3c2CCCC3NC(=O)c2ccccc2)c1 (stereo not drawn),nt,nt,i,nt,nt,nt
COCCNc1c2c(nc3c(-c4ccccc4)c(C)nn13)CCCC2,?,i,i,?,i,?
CCN(CC)CCNC(=O)c1ccc(NC(=O)/C=C/c2cc(OC)c(OC)c(OC)c2)cc1,i,?,i,?,i,5.2µM
Nc1cc(OC(=O)c2cccs2)nn1S(=O)(=O)c1ccccc1,i,?,i,i,i,i
Cc1ccc2c(c1)C(c1ccc([N+](=O)[O-])cc1)=NNC(c1ccc(Br)cc1)=N2,i,?,i,?,i,i
O=[N+]([O-])c1ccc(N2CCN(S(=O)(=O)c3ccccc3)CC2)cc1NCc1ccco1,i,13.1µM,nt,i,nt,i
Cc1cc(CN2CCCC(C(=O)Nc3cccc(-n4cccn4)c3)C2)cc(C)c1O (stereo not drawn),13µM,i,i,nt,nt,?
Cc1ccccc1/[N+]([O-])=C/c1cccs1,i,i,i,nt,nt,i
CCC(C(=O)NCc1ccco1)N(C(=O)CNS(=O)(=O)c1ccc(C)cc1)c1ccccc1OC (stereo not drawn),i,i,i,?,i,4.1µM
C=CCOc1ccccc1CN1CCCC(CCC(=O)N(C)CCc2ccccn2)C1 (stereo not drawn),i,12µM,i,?,i,i
COc1cccc([C@H]2Oc3ccc(OC)cc3C(=NOC[C@@H](O)COCc3ccco3)[C@H]2O)c1,nt,nt,nt,i,nt,nt
CCOc1ccc(CNC(=O)Cn2nc(C)c3nn(-c4ccc(Cl)cc4)c(C)c3c2=O)cc1,nt,nt,i,nt,?,nt
SMILES,HCV inh,Pf growth 96h,HCMV antiviral,Marburg entry inh,Lassa entry inh,Pf growth 48h
CCO[C@H]1c2c(ccc3ccc(=O)oc23)OC(C)(C)[C@@H]1O,2.8µM,i,i,nt,nt,i
CC12CC3CC(C)(C1)CC(Nc1nc(N4CCOCC4)nc4ccccc14)(C3)C2,i,1.31µM,i,i,i,1.65µM
CCOCCCn1c(SCc2nc3ccccc3s2)nc2ccccc2c1=O,11µM,?,-78,7.1µM,?,?
COc1cccc(-c2nc(-c3ccc4c(c3)-c3ccccc3S4(=O)=O)c(-c3ccccc3)[nH]2)c1OC,?,?,i,?,i,9.3µM
CCOC(=O)N1CCN(C(=O)C[C@@H]2C[C@@]3(C(=O)OCC)CCCC=C3N(CCC3=CCCCC3)C2=O)CC1,nt,nt,i,nt,nt,nt
O=C(Nc1ccc2c(c1)CCC2)c1cccs1,i,i,i,?,?,i
COc1cccc(NC(=O)C(CCSC)NC(=O)C2CCC(C)CC2)c1 (stereo not drawn),nt,nt,i,i,i,nt
Cc1ccc(C(=O)Nc2ncc3c(Cl)cccc3n2)cc1,i,i,-89.9,?,?,i
CN(Cc1ccccc1)c1ccc2nnc(-c3ccccc3)n2n1,i[8.37 µM],?,i,?,i,4.15µM
